Screening results deposited in PubChem by Sanford-Burnham Center for Chemical Genomics.
The full list was thinned out, with hits kept by preference.
HePTP inh = inhibitors of human HePTP phosphatase, primary screen, biochemical, absorbance, leukemia target | Tyrosine-protein phosphatase non-receptor type 7 (Homo sapiens), P35236 | recombinant HePTP phosphatase activity, OD absorbance | inhibition, % at 20 µM | 110,000 compounds, 0.64% hits; in the data active = inhibition above about 50%;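 also: plate controls were vehicle for no effect and reference inhibitor for full effect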
Target sequence (P35236 whole entry, looked up): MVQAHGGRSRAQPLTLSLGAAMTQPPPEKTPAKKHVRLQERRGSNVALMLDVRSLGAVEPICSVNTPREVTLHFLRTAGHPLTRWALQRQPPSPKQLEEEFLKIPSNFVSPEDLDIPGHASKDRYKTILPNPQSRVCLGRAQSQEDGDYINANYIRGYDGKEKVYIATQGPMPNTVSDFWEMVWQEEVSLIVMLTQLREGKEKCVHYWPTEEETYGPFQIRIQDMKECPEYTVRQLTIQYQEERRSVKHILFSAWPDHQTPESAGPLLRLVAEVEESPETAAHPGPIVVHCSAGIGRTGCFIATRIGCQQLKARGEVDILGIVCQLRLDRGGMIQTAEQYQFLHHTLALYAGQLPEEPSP
Numbers without * were called inactive.

Screening CN(C)c1ccc(NC(=O)/C=C/c2ccccc2Cl)cc1 returned HePTP inh -8.
`O=C(Nc1c(-c2ccccc2)nc2ccc(Cl)cn12)c1ccc(Br)cc1` gave HePTP inh 2.
Screening Cc1ccc(OCCCc2c(C)n[nH]c2C)c(C)c1 returned HePTP inh -2.
Brc1ccc(/C=N/c2ncn[nH]2)cc1 was read as HePTP inh -13.
For COc1ccc(/C=C2/SC(=Nc3ccccc3)NC2=O)cc1O the results were HePTP inh 2.
`CC(C)(C)c1cc(N2C(=O)C(=O)/C(=C(\O)c3ccccc3)C2c2ccccc2F)no1` (centres undefined) gave HePTP inh 7.
Screening COc1ccc(C(=O)Nc2cc(Cl)ccc2Cl)cc1NC(=O)C(C)Oc1ccccc1 (centres undefined) returned HePTP inh 0.
COc1ccc(-c2nc3ccccc3c(C(=O)Nc3ccc(C)cc3)c2C)cc1 was read as HePTP inh 104*.
For O=C1NC(=S)S/C1=C/c1ccc(Sc2ccccc2)o1 the results were HePTP inh 87*.
COc1ccccc1NC(=O)CCC1CCCC1 was read as HePTP inh 2.
Screening COc1cc(NC(=O)c2ccc3c(c2)C(=O)N(CC2CCCO2)C3=O)c(C(=O)O)cc1OC (centres undefined) returned HePTP inh 5.
Screening O=[N+]([O-])c1cccc(S(=O)(=O)NCc2cccnc2)c1 returned HePTP inh 0.
`N#Cc1c(/N=C\c2ccc(N3CCOCC3)c([N+](=O)[O-])c2)sc2c1CCCC2` gave HePTP inh -24.
O=C(/C=C/Nc1ccccc1O)c1ccc(-c2ccccc2)cc1 was read as HePTP inh -9.
Screening COC(=O)c1c(-c2ccc(Cl)cc2)csc1N returned HePTP inh 4.
`CN(C)c1ccc(/C=C2/SC(N=Nc3c(O)[nH]c4ccccc34)=NC2=O)cc1` gave HePTP inh 59*.
For O=C(O)COc1ccc(N2C(=O)c3ccc(C(=O)O)cc3C2=O)cc1 the results were HePTP inh -6.
`O=C(Nn1c(O)c(/C=C2\C=Nc3ccccc32)sc1=S)c1cccc(O)c1` gave HePTP inh -5.
Screening CCOc1ccc(N(CC(=O)NCc2ccc(OC)cc2)S(=O)(=O)c2ccc(Br)cc2)cc1 returned HePTP inh 6.
Screening CCOC(=O)c1sc(N/N=C/c2cccc(O)c2)nc1C returned HePTP inh 11.
For COc1ccccc1/C=N/Nc1cc(N2CCOCC2)nc(N2CCOCC2)n1 the results were HePTP inh -10.
For COC(=O)c1c(-c2ccc(C)c(C)c2)csc1N the results were HePTP inh 104*.
`CCOc1cc(/C=N/NC(=O)c2cc(-c3ccc4ccccc4c3)n[nH]2)ccc1O` gave HePTP inh -15.
Screening Cc1ccc(-n2[nH]c(C)c(C=O)c2=O)cc1 returned HePTP inh 8.
For O=C(N/N=C/c1cccs1)c1cc(-c2ccc3ccccc3c2)n[nH]1 the results were HePTP inh 99*.
`Cc1ccc(OCCc2c(C)n[nH]c2C)c(Cl)c1` gave HePTP inh 105*.
Screening NC1=NC(=O)/C(=C\c2ccc(-c3ccc(F)cc3)o2)S1 returned HePTP inh -10.
O=C(O)c1ccc(/C=N/c2ncn[nH]2)cc1 was read as HePTP inh 100*.
For COC(=O)c1ccc(C(=O)Nc2cc(Cl)ccc2Cl)cc1NC(=O)C(C)Oc1ccccc1 (centres undefined) the results were HePTP inh 66*.
For O=C(N/N=C/c1cccs1)c1cc(-c2ccc(Cl)cc2)n[nH]1 the results were HePTP inh -5.
`CCCOc1cccc(-c2nc3ccc(Cl)cc3c(=O)o2)c1` gave HePTP inh -1.
CCOc1cc(OCC)cc(C(=O)Nc2ccc(Br)cn2)c1 was read as HePTP inh 6.
O=C1NC(=S)S/C1=C/c1ccc(-c2ccccc2)o1 was read as HePTP inh 9.
For C=CCOc1ccc(/C=C2\SC(=Nc3ccccc3)NC2=O)cc1OC the results were HePTP inh 64*.
Screening Cc1ccc(NCC(=O)N/N=C\c2ccc(OC(=O)c3ccccc3Cl)cc2)cc1 returned HePTP inh -17.
For O=C(c1ccc([N+](=O)[O-])cc1)N1CCN(C2CC3CCC2C3)CC1 (centres undefined) the results were HePTP inh 2.
`CC1C(C(=O)N(C=O)c2cccc(Cl)c2)C2C=CC1C21CC1` (centres undefined) gave HePTP inh -8.
For COc1ccc(/C=N/NC(=O)c2cc(-c3ccc4ccccc4c3)n[nH]2)cc1O the results were HePTP inh 68*.
For NC1=NC(=O)/C(=C/c2ccc(-c3cc([N+](=O)[O-])ccc3Cl)o2)S1 the results were HePTP inh 99*.
`O=C(O)c1cccc(N2C(=O)c3ccc(OCCOc4ccc5c(c4)C(=O)N(c4cccc(C(=O)O)c4)C5=O)cc3C2=O)c1` gave HePTP inh 104*.
O=C1NC2(c3ccccc3)NC(=O)NC2(c2ccc(C34NC(=O)NC3(c3ccccc3)NC(=O)N4)cc2)N1 (centres undefined) was read as HePTP inh -7.
For O=C(CCC1CCCC1)Nc1nc(-c2ccc(Cl)cc2)cs1 the results were HePTP inh 6.
For Nc1nnc(SCC(=O)Nc2nnc(SCC(=O)Nc3ccccc3)s2)s1 the results were HePTP inh 8.
O=C(Nc1cccnc1)c1cc(S(=O)(=O)N2CCOCC2)ccc1Cl was read as HePTP inh 10.
CC(C)c1ccc(N2C(=O)NC(=O)/C(=C/c3ccccc3O)C2=O)cc1 was read as HePTP inh 7.
`CCOc1ccc(N(CC(=O)NCc2ccc(Cl)cc2)S(=O)(=O)c2ccc(Br)cc2)cc1` gave HePTP inh 103*.
`CN(C)c1ccc(/C=C2\SC(N3CCN(C4=NC(=O)/C(=C\c5ccc(N(C)C)cc5)S4)CC3)=NC2=O)cc1` gave HePTP inh -8.
Screening Cc1cc(Cl)ccc1NC(=O)COc1ccc(Br)cc1 returned HePTP inh 7.
`CCOc1ccccc1/C=N/NC(=O)Cc1nnc(N)s1` gave HePTP inh 8.
`CCOc1cc(C=C2C(=O)NC(=O)NC2=O)ccc1OCc1c(C)no[n+]1[O-]` gave HePTP inh 5.
`CCN(CC)c1ccc(NC(=O)/C=C\c2ccccc2Cl)cc1` gave HePTP inh 104*.
`CCOc1cc(/C=C2\SC(=S)NC2=O)ccc1OCc1c(C)no[n+]1[O-]` gave HePTP inh 102*.
Screening COc1ccc(NC(=O)c2c(C)c(-c3ccc(C)cc3)nc3ccccc23)c(OC)c1 returned HePTP inh -4.
`O=[N+]([O-])c1cccc(S(=O)(=O)NCc2ccncc2)c1` gave HePTP inh 103*.
COc1ccc(C)cc1NC(=O)CCC1CCCC1 was read as HePTP inh 104*.
Screening CC(=NCC(C)C)c1c(C)[nH]n(-c2ccc([N+](=O)[O-])cc2)c1=O returned HePTP inh 5.
